Measurements reported in PubChem BioAssay (NCI).
Compounds without any hit were thinned out: in the full panel of roughly 83,000, 20% have a hit.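 Assay: single dose, 48 h. Readout: percent growth (0 = no net growth; negative = cell death). Active: <10.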 Calls of active or inactive are those of the source.

test system: SN12C renal; test: NCI-60 one-dose screen, 48 h (100 = growth as untreated, 0 = no growth, -100 = all killed); conditions: 10 µM unless noted
Experimental: Growth inhibition of the SN12C human tumor cell line is measured as a screen for anti-cancer activity. Cells are grown in 96 well plates and exposed to the test compound for 48 hours. Compounds are tested at a single concentration, which is 10^-5 M for most compounds. The reported endpoint is percent growth (GI% or GIPRCNT), where numbers from 0 - 100% represent growth inhibition, and numbers from -100% - 0 represent cell death. For example, a value of 40 represents 60% growth inhibition. A value of 0 means no net growth occurred over the course of the experiment. A value of -40 indicates 40% of cells at the beginning of the experiment died by the end of the experiment. A value of -100 means all cells are dead at the end of the experiment.
NCI-60 Human Tumor Cell Lines Screen was performed using the standard one-dose NCI protocol, which is described in more detail at https://dtp.cancer.gov/discovery_development/nci-60/default.htm.
Compounds with GIPRCNT values below 10 were considered active. Activity score was based on GIPRCNT using the following formula: […]
Score is 0 for GIPRCNT values of 100 or above, 50 for GIPRCNT values of 0, and 100 for GIPRCNT values of -100.

Row | Structure (SMILES) | growth
1 | Clc1cnc(Nc2ccc(OCCN3CCCC3)cc2)nc1NCc1ccco1 | 5.92% (active)
2 | CCOC(=O)c1sc2ccc(NCc3nc[nH]c3C)cc2c1NC(=O)c1cc(OC)c(OC)c(OC)c1 | 87.5% (inactive)
3 | COc1ccc(OC)c(/C=C2\COc3ccc(O)c(O)c3C2=O)c1 | -4.71% (active)
4 | O=C1CSC(c2ccccc2)N1c1ccccc1 (stereo not given) | 101% (inactive)
5 | COC(=O)c1ccc2oc(NC(=O)c3ccc(N4CCOCC4)c([N+](=O)[O-])c3)nc2c1 | 87.3% (inactive)
6 | C=CC(=O)N[C@@H](Cc1ccc(-c2cc(Cl)cc(Cl)c2)cc1)[C@@H](O)[C@H](O)C(=O)O | 95.7% (inactive)
7 | Cc1cc(Cc2cc(C)cc(C(C)(C)C)c2O)c(O)c(C(C)(C)C)c1 | 28.1% (inactive)
8 | CCOC(=O)C1C(=O)C=C(c2cnccn2)CC1c1ccc(OC)c(OC)c1 (stereo not given) | 100% (inactive)
9 | COc1ccc(C2CC(c3ccccc3)=NN2c2nc(C)c(C(C)=O)s2)cc1 (stereo not given) | 105% (inactive)
10 | O=C1CSC(c2ccccc2O)N1c1nnc(Cn2cnnc2)o1 (stereo not given) | 79.6% (inactive)
11 | CC(C)(C)CC(C)(C)Nc1c(-c2ccc(-c3ccccc3)cc2)nc2cnccn12 | 98.7% (inactive)
12 | C=C(Cl)COC(=O)C(C)(C)O | 107% (inactive)
13 | CCCCCCNCc1cc(C(C)(C)C)cc(CNCCCCCC)c1O | -42.2% (active)
14 | COc1cc2oc(-c3cccc(C(=O)Nc4ccc(C#N)cc4)c3)cc(=O)c2c(O)c1OC | 64.9% (inactive)
15 | CNCCNc1nc2ccccc2c2c(=O)c3cc(F)ccc3oc12 | 46.9% (inactive)
16 | N#Cc1c(N)nc2c(nnn2-c2cccc(Br)c2)c1N | 93.4% (inactive)
17 | CN(C)CCCCNc1ccc(NCCCCN(C)C)c2c1C(=O)c1c(O)ccc(O)c1C2=O | 64.2% (inactive)
18 | Cc1ccc(O)c(C(=O)c2ccccc2Cl)c1 | 103% (inactive)
19 | O=C1N/C(=N/O)S/C1=C/c1cn(-c2ccccc2)nc1-c1ccccc1 | 96.1% (inactive)
20 | COc1cc(C2CC(c3ccc(Nc4nc(Nc5ccc(F)cc5)nc(Nc5ccc(Cl)cc5)n4)cc3)=NN2C(C)=O)cc(OC)c1OC (stereo not given) | 80.8% (inactive)

Row | Structure (SMILES) | growth
21 | COc1ccc(O)c(-c2cc(-c3ccccc3)c(C#N)c(=O)[nH]2)c1 | 85.1% (inactive)
22 | CCOC(=O)c1c(C)nc2c(c1N)/C(=C/c1cc(OC)c(OC)c(OC)c1)C(=O)N2c1ccc(OC)cc1 | 36.2% (inactive)
23 | CCCCC1COc2cccc3c(SCC(=O)N(C)c4cccc(Cl)c4)cc[n+]1c23 (stereo not given) | 94.4% (inactive)
24 | Cc1cc(C)on1 | 99.6% (inactive)
25 | CCc1c(C(=O)N[C@@H]2c3cc(Cl)ccc3CC[C@@H]2O)[nH]c(C)c1C(C)=O | 94.7% (inactive)
26 | CCOC(=O)c1sc(-c2ccc(OS(=O)(=O)c3ccc(C(C)(C)C)cc3)c(C=O)c2)nc1C | 32.1% (inactive)
27 | C(=C\c1nc2ccccc2[nH]1)/c1nc2ccccc2[nH]1 | 100% (inactive)
28 | COc1ccc(/C(C)=N/NS(=O)(=O)c2ccc(C)cc2)cc1OC | 109% (inactive)
29 | Cn1cc(-c2ccc3ncc(-c4ccc(CC(=O)Nc5cc(C(C)(C)C)nn5C)cc4)cc3c2)cn1 | 16.6% [30 µM] (inactive)
30 | O=C1NC(=S)S/C1=C\N1N=C(c2ccc(Cl)cc2)CC1c1ccc(F)cc1 (stereo not given) | 96.5% (inactive)
31 | COc1cccc(CCC2CCCN(c3cc(C)nc(N)n3)C2)c1 (stereo not given) | 34.1% (inactive)
32 | COc1cc(NC(=O)c2cccc(-c3cc(=O)c4c(OC)c(OC)c(OC)cc4o3)c2)cc(OC)c1OC | 45.9% (inactive)
33 | O=C(Oc1ccc[nH]c1=O)c1cc([N+](=O)[O-])cc([N+](=O)[O-])c1 | 107% (inactive)
34 | O=C(NC(=S)Nc1ccc(-c2nc3ccccc3[nH]2)cc1)c1ccc2ccccc2c1 | 15.9% (inactive)
35 | N=c1ccn2c(n1)OC1C(O)C(CO)OC12 (stereo not given) | 34.9% (inactive)
36 | C=C1C(=O)O[C@H]2[C@H]1CC/C(COC(=O)/C=C\C(=O)NCc1ccc(Cn3c(=O)sn(-c4ccc(OC)cc4)c3=O)cc1)=C\CC[C@@]1(C)O[C@@H]21 | -96.4% (active)
37 | CC(=O)c1ccc2c(c1)CCN2 | 96.7% (inactive)
38 | O=C(CCl)N1c2cccc3cccc(c23)N(C(=O)CCl)C1c1cn(-c2ccccc2)nc1-c1cccc([N+](=O)[O-])c1 | 93.5% (inactive)
39 | COc1ccc(-n2ncn(CCCCCCn3cnn(-c4ccc(OC)cc4)c3=O)c2=O)cc1 | 90.6% (inactive)
40 | CCN(CC)c1ccc(Nc2ccc(CC(=O)c3ccccc3)cc2)cc1 | 95.3% (inactive)
